RXFP1 antag: RXFP1 (human) relaxin receptor antagonism; Q9HBX9; HEK293-RXFP1, relaxin-stimulated cAMP HTRF, 30 min; hits give low values; activity change, negative = inhibition, % at 57.5 µM; 350,000 tested, 0.59% active; AID 1259400;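 active = activity change of -60% or lower, but not beyond a set lower limit; inconclusive = change between -60% and -40%, or beyond the set limit; inactive = change above -40%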; note: % is set by controls: 0 for no effect and ±100 for the full control effect
Target sequence (Q9HBX9 whole entry, looked up): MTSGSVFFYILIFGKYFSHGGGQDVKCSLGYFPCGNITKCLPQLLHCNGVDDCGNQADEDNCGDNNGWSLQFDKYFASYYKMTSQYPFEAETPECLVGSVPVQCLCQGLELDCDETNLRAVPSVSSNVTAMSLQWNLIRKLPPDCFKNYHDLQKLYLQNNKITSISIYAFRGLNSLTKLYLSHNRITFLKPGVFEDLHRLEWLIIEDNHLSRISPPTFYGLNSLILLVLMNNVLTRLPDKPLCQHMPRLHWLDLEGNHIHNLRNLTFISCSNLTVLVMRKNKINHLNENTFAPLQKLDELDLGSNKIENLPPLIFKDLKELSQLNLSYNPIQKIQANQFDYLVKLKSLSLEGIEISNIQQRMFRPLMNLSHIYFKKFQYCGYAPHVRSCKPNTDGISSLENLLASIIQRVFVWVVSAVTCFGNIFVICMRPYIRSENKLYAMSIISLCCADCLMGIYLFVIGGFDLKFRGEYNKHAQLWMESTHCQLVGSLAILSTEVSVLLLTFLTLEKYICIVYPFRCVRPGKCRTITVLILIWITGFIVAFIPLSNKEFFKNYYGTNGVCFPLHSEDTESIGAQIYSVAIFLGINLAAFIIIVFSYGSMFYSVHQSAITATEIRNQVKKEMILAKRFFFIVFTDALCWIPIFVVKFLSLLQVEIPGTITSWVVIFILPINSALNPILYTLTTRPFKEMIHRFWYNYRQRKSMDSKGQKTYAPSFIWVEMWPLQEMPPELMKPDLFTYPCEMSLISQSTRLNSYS
gsp agonist: agonists of gsp mutant (McCune-Albright syndrome). gsp mutant cells, cAMP HTRF, 30 min. Potency, µM (top dose mostly 76.9 µM), without a hit: top-dose activation (cAMP increase), usual class: activators. 340,000 tested, 0.13% active; active = well fitted activation curve with a large enough effect; inconclusive = small, poorly fitted or top-dose-only effect, or another doubt; inactive = no such curve, though single readings can be large or run the other way; cell line not stated here;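 note: phosphodiesterase inhibitor Ro 20-1724 added with compounds to block cAMP breakdown; potency is the fitted concentration of half-maximal effect; nearly all actives have a fitted effect of over 60% in size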
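Cells stably selected in G418 were plated at 2000/well, grown 16-24 hr, then given compounds in DMSO with the PDE inhibitor […] (300 uM solution added) for 30 min at 37C; cAMP was read by HTRF.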
Akt phos inh: inhibitors of Akt phosphorylation; AID 651550; Neuro2A IGF-stimulated pAkt S473 HTRF, 20 min; hits give low values; 360,000 tested, 0.32% active; activity change, % for hits at 50 µM; in the data active = activity change below about -80%; inconclusive = mostly about -51% to -80%; note: % is set by controls: 0 for no effect and ±100 for the full control effect
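Neuro2A cells (4,500/well, DMEM with 0.5% FBS) were treated with compound at a single 50 µM final concentration, stimulated with 6 nM IGF for 20 min at 37 °C, and lysed. Phospho-Akt Ser473 was read by HTRF as 665/615 ratio ×10^4.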
RXFP1 agonist: agonists of human relaxin receptor RXFP1 | Potency, µM (titrated, usually from 57.5 µM), inactives show at the top dose activation, hits mostly activators | 370,000 tested, 0.3% active | HEK293T-RXFP1 cAMP TR-FRET, 30 min; response scale: percent of porcine relaxin response, buffer zero | Q9HBX9; active = well fitted activation curve with a large enough effect; inconclusive = small, poorly fitted or top-dose-only effect; note: potency is the fitted concentration of half-maximal effect; % is set by controls: 0 for no effect and ±100 for the full control effect; nearly all actives have a fitted effect of over 60% in size
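Agonist response is measured as cAMP accumulation in an RXFP1-transfected HEK293T line under PDE4 inhibition. Values are scaled between buffer-only and 29 nM porcine relaxin, and EC50s come from standard Hill equation fits.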
gsp antag: gsp mutant antagonism. gsp-mutant cells, cAMP HTRF, 30 min. Potency, µM (doses to about 76.9 µM), without a hit: top-dose activity change, negative = inhibition, actives largely listed as inhibitors. 340,000 tested, 0.4% active. AID 624288; calls by dose curve; cell line not stated here;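 note: intracellular cAMP measured with PDE inhibitor Ro 20-1724 present during compound exposure; potency is the fitted concentration of half-maximal effect; % is set by controls: 0 for no effect and ±100 for the full control effect; nearly all actives have a fitted effect of over 65% in size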
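Measurement of cellular cAMP by homogeneous time-resolved fluorescence following a 30 min compound exposure at 37C. The PDE inhibitor […] was present throughout; the assay buffer was DPBS with 0.05% BSA and 0.005% Tween 20.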
* marks the source's active call; other numbers are inactive results; i = inactive; ? = inconclusive; . = no result shown; ! = not confirmed by another sample; [ ] = another dose, or the depositor's remark. Most compounds without a hit are left out; they make up all but 1.2% or so of the library.

SMILES | RXFP1 antag | gsp agonist | Akt phos inh | RXFP1 agonist | gsp antag
O=C(Nc1cccc(-c2nc3ccccc3s2)c1)c1cccs1 | -2 | 1%[15.4 µM] | i | 0% | 22µM*
O=C(NCc1cccc(Br)c1)c1cccn1-c1nnc(N2CCCCC2)s1 | . | . | . | 1% | .
O=C(NCCCN1CCN(c2ccccc2F)CC1)c1sc2ncccc2c1-n1cccc1 | -15 | . | . | 4% | .
COc1ccc(OC)c(NC(=O)COC(=O)c2n[nH]c3ccccc23)c1 | -7 | -33% | i | 1% | 45µM*
CC(C)CN(C(=O)CSc1nncn1-c1ccccc1)c1c(N)n(CC(C)C)c(=O)[nH]c1=O | -60* | -17%[15.4 µM] | i | 0% | 1%
C[C@H]1O[C@H](O[C@H]2[C@H](O)[C@@H](O)[C@@H](O[C@H]3[C@H](O)[C@@H](O)[C@H](O)O[C@@H]3CO)O[C@@H]2CO)[C@H](O)[C@@H](O)[C@@H]1N[C@H]1C=C(CO)[C@@H](O)[C@H](O)[C@H]1O | -5 | . | . | . | .
COc1ccc(NC(=O)c2ccc(Cl)nc2)cc1S(=O)(=O)N1CCCCC1 | 9 | -1%[15.4 µM] | i | 0% | 32µM*
CN1CCN(S(=O)(=O)c2ccc(N(C)CC(=O)Nc3ccc(F)cc3)nc2)CC1 | . | . | . | 0% | .
O=C(CSc1nnc(-c2ccncc2)n1Cc1ccccc1)NC1CCCc2ccccc21 (centres undefined) | -7 | -7% | i | -2% | -5%
CC(C)c1ccc(OCC(=O)Nc2cccc(C(=O)Nc3ccccc3C(=O)O)c2)cc1 | -66* | 0%[15.4 µM] | i | 0% | -7%
O=C(NC(=S)Nc1nc(-c2ccccc2)cs1)c1ccco1 | -63* | -59% | i | 2% | -7%
O=C(CCNC(=O)N1CC(=O)Nc2ccccc21)Nc1cccc(Cl)c1 | -11 | 3% | i | 2% | 0%
COc1ccc(-c2csc(NC(=O)Cc3ccccc3F)n2)cc1OC | -6 | -18%[15.4 µM] | i | 0% | ?
CCN(CC)c1ccc(N=Cc2ccc([N+](=O)[O-])o2)cc1 | -67* | -21% | i | -5% | ?
O=C(/C=C/c1ccc(Cl)cc1Cl)NC(=S)Nc1ccc(CN2CCOCC2)cc1 | -7 | -35% | i | -1% | -11%
COc1ccc(CN(C)C(=O)c2cc(-c3ccccc3)nc3ccc(C)cc23)c(OC)c1OC | -32 | -13% | i | 1% | ?
Cc1cc(C)n2c(SC/C(O)=C(\C#N)c3nc4ccccc4[nH]3)nnc2n1 | -13 | -3% | i | 1% | 0%
O=C(CCCOc1ccc(Cl)cc1)Nc1nncs1 | 1 | 2% | -112%* | 3% | 1%
CC(=O)c1ccc(NC(=O)CCCc2nc(-c3cccc(C)c3)no2)cc1 | . | . | . | 1% | .
CC(C)c1nnc(NC(=O)c2nc(S(=O)(=O)Cc3ccccc3F)ncc2Cl)s1 | -28 | -3% | i | 2% | ?
O=C(NCCc1ccccc1Cl)c1ccc2c(c1)nc1n2CCCCC1 | -9 | . | . | -3% | .
CC1=NN(c2ccccc2)C(=O)/C1=C/N(C)C | 15 | 2% | i | 0% | -1%
Cc1ccc(-c2cn(-c3cccc(Cl)c3)c(S(=O)(=O)CC(=O)Nc3ccccc3F)n2)cc1 | -64* | . | . | 4% | .
CC(c1nnnn1C(C)(C)C)N(Cc1cccnc1)Cc1ccccc1Cl (centres undefined) | 3 | -27% | i | 0% | 40µM*
Cc1cnc2cc(Cl)ccc2c1SCC(=O)O | 11 | 10µM* | i | 21% | -5%
SMILES | RXFP1 antag | gsp agonist | Akt phos inh | RXFP1 agonist | gsp antag
Cc1ccc(-c2nc(CCNC(=O)C(=O)Nc3ccc(C)c(Cl)c3)cs2)cc1 | -2 | . | . | 2% | .
O=c1[nH]c(=O)n([C@H]2O[C@H](CO)[C@@H](O)[C@@H]2O)cc1/C=C\Br | 5 | . | . | . | .
CS(=O)(=O)N(CCc1ccccc1)CC(=O)Nc1ccc2c(c1)OCO2 | -10 | 4% | -105%* | 0% | -15%
Cc1nc(SC(C)C(=O)NCC2CCCO2)c2cc(-c3ccccc3)sc2n1 (centres undefined) | -69* | -5%[15.4 µM] | i | 1% | -30%
O=C(CNC(=O)c1ccccc1Cl)OCc1cc(=O)n2ccsc2n1 | . | . | . | 27% | .
CC(C)(C)n1nnnc1C(c1ccccn1)N1CCN(C(c2ccccc2)c2ccccc2)CC1 (centres undefined) | 10 | 11% | i | 0% | 13%
O=C(CCCCCn1c(=S)[nH]c2ccc(N3CCOCC3)cc2c1=O)NCc1ccc(Cl)cc1 | -92* | -1%[15.4 µM] | i | 14% | 10%
CCOC(=O)c1ccc(N2C(=O)c3[nH]nc(-c4ccc(OC)cc4)c3C2c2ccc(C)cc2)cc1 (centres undefined) | . | . | . | 1% | .
COc1ccc(Br)cc1-c1nc(CCl)cs1 | 6 | ? | i | 18µM* | 6%
O=C(CN1CCCN(S(=O)(=O)c2ccc(Br)cc2)CC1)Nc1cccc(C(F)(F)F)c1 | -17 | . | . | 2% | .
COC(=O)c1sccc1NC(=O)CN(C)NS(=O)(=O)c1ccc(Cl)cc1 | 16 | -8% | i | 0% | 8%
Cc1noc(C)c1C(=O)OCC(=O)c1c(N)n(CC(C)C)c(=O)n(C)c1=O | 0 | 32µM* | i | 23% | 20%
COc1ccccc1CNS(=O)(=O)c1cc(CN2C(=O)c3cccnc3C2=O)ccc1OC | 6 | ? | . | ? | 1%
CSc1cc(-c2ccccc2)n(Cc2c(Cl)cccc2Cl)c(=O)c1C#N | 2 | -13% | i | 12% | 0%
Cc1ccc(C(OCC(O)CNC(C)c2ccccc2)c2ccccc2)cc1 (centres undefined) | -70* | 9%[15.4 µM] | i | 2% | 1%
Cn1c(=O)c([N+](=O)[O-])c(-n2ccnc2)c2ccccc21 | -110* | -4%[15.4 µM] | i | 2% | ?
Cc1ccc2nc(SCC(=O)Nc3ccccc3N3CCOCC3)c(C#N)cc2c1 | 8 | 22µM* | i | 21% | -6%
O=C1c2ccccc2C(=O)N1CCOc1ccccc1Br | -5 | 3.5µM* | i | 0% | -5%
CCOc1ccccc1NC(=O)c1c2c(nc3ccccc13)C(=O)N(C1CCCCC1)C2 | ? | . | . | 12% | .
Cc1ccc(C(=O)Nc2cccc(Oc3ccccc3)c2)o1 | -72* | 25% | i | -2% | -9%
O=C(Oc1cccc2cccnc12)c1ccco1 | -8 | -41% | -110%* | -3% | 12%
CCOC(=O)c1c(CSC(=N)N)n(-c2ccccc2)c2cc(Br)c(OC(C)=O)cc12 | -61* | 2%[15.4 µM] | i | 0% | 1%
CCCCN(CCCC)CCNC(=O)c1cn(C)c2ccc(S(=O)(=O)N3CCOCC3)cc2c1=O | -4 | . | . | 13% | .
CC1=C(C(=O)Nc2cccc(C(F)(F)F)c2)C2(CCN(C(C)C)CC2)OC1=O | . | . | . | 0% | .
Cc1nn(C(=O)c2ccccc2)c(C)c1Sc1ccc(Cl)cc1 | -29 | . | . | -1% | .
